The list is not random: actives were taken first. Their share in the collection is about 2%.
LDHA block = blocks human lactate dehydrogenase A; P00338; purified LDHA, NADH/diaphorase-resazurin fluorescence; active compounds read low; activity change, % (values are at about 110 or 230 µM); hit rate 0.15% among 480,000; AID 1347041; in the data active = activity change below about -30%; inconclusive = mostly about -25% to -30%;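 also: plate controls were DMSO wells for no effect and wells without enzyme for full effect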
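Remaining NADH was detected by diaphorase (0.133 mg/mL) converting 37 µM resazurin to fluorescent resorufin, read at 0 and 20 minutes. The preceding 5-minute room-temperature reaction used 2 nM LDHA, 0.2 mM sodium pyruvate and 0.06 mM NADH at pH 7.4.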
aSyn yeast inh = alpha-synuclein toxicity inhibition in yeast; hit rate 0.14% among 370,000; Yeast expressing alpha-synuclein, growth rescue, BacTiter-Glo, 24 h; Potency, µM (series often up to 46.1 µM), for inactives: at the top dose growth rescue (activation), usual class: activators; also: potency is read from the fitted curve at half-maximal effect; % of control where 0% means no effect; nearly all actives have a fitted effect of over 65% in size
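Galactose-induced alpha-syn yeast (OD600=0.02, raffinose-pregrown) + pinned cpd, 24 hr, 30 deg C; growth by BacTiter-Glo luminescence. Growth restoration scores as activation.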
TDP-43 yeast inh = rescues yeast growth from TDP-43 toxicity; TDP-43 expressing yeast growth rescue, BacTiter-Glo, 24 h; Potency, µM (highest dose often 46.1 µM), without a hit: top-dose growth rescue (activation), hits mostly activators; hit rate 1.8% among 410,000; AID 652104; also: potency is read from the fitted curve at half-maximal effect; % of control where 0% means no effect; nearly all actives have a fitted effect of over 50% in size
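Galactose-induced TDP-43 yeast, OD600=0.02, compound pinned; 24 hr, 30 deg C; BacTiter-Glo luminescence for growth. Inhibitors of TDP-43 toxicity read as activators.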
FUS suppressor = FUS proteinopathy suppression in yeast. S. cerevisiae FUS-expressing, growth rescue, OD600, 24 h. Potency, µM (titrated, usually from 76.6 µM), actives largely listed as activators. hit rate 0.24% among 390,000. AID 1347120;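 also: potency is read from the fitted curve at half-maximal effect; plate controls were DMSO vehicle for no effect and reference control for full effect; nearly all actives have a fitted effect of over 55% in size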
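Compound concentration series was pinned onto galactose-induced FUS-expressing yeast seeded at OD 0.005. Plates sat 24hr at 30C; absorbance at 600 nm gave growth. DMSO served as background control.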
IDH1 R132H inh = inhibitors of human mutant IDH1 R132H; O75874; IDH1-R132H enzyme, NADPH consumption, diaphorase/resazurin fluorescence; Potency, µM (top dose mostly 76.6 µM), inactives show at the top dose activity change, negative = inhibition, hits mostly inhibitors; hit rate 0.093% among 390,000; also: potency is read from the fitted curve at half-maximal effect; % is scaled to controls: 0 for no effect and ±100 for the full control effect; nearly all actives have a fitted effect of over 65% in size
Target sequence (O75874 whole entry R132H, stated change not applied): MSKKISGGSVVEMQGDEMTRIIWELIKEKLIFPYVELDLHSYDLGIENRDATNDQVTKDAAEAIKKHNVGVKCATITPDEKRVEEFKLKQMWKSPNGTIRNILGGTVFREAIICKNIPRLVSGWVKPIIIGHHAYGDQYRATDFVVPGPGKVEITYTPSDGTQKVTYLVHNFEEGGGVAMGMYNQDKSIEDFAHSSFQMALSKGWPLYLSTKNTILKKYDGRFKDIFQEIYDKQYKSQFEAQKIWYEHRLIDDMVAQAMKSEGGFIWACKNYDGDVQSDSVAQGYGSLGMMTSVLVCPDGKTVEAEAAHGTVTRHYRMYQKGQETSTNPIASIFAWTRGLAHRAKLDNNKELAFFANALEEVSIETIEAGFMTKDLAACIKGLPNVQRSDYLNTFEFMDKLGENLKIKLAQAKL
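IDH1-R132H (0.5 ug/mL dispensed) in pH 7.5 Tris buffer was preincubated 30 min with compound, then given a substrate mix of 0.016 mM NADPH and 2 mM alpha-KG for 80 min at room temperature; remaining NADPH was read by diaphorase/resazurin fluorescence.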
Abeta rescue = compounds reversing amyloid beta toxicity in yeast; yeast expressing A-beta42, growth rescue, OD600, 48 h; response scale: 0% DMSO, 100% iron-clioquinol control; Potency, µM (series often up to 46.1 µM), usual class: activators; hit rate 0.063% among 410,000; also: potency is read from the fitted curve at half-maximal effect; nearly all actives have a fitted effect of over 55% in size
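Yeast A-beta toxicity model in growth medium with pinned compounds, 48 h at 30 C; growth read as absorbance at 600 nm. Normalized to FeCl3/clioquinol equimolar mix (positive) and DMSO (negative).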
* hit, by the source's call; i = inactive; u = inconclusive; x = no result shown; [ ] = another dose, or the depositor's remark. Unless noted, calls follow the shape of the dose curve; as a rule, active = well fitted curve in the direction sought with a large enough effect; inconclusive = small, poorly fitted or top-dose-only effect, or another doubt; inactive = no such curve, though single readings can be large; an effect the other way counts as inactive or inconclusive.

SMILES	LDHA block	aSyn yeast inh	TDP-43 yeast inh	FUS suppressor	IDH1 R132H inh	Abeta rescue
CCC(=O)Nc1ccc(Cl)c(NC(=S)NC(=O)c2ccco2)c1	-4	-2%	11µM*	i	3%	i
O=c1oc(CCCO)cc2ccc(C#Cc3ccsc3)cc12	-2	-10%	14%	i	-5%	i
O=C(COc1ccccc1)NNC(=S)NC(=O)c1ccc(Cl)cc1Cl	-14	u	3.5µM*	i	-4%	u
Cc1cc(C)c(S(=O)(=O)c2ccccc2)c(N(C)C)n1	-8	0%	13%	i	7%	i
CCCCC(=O)Nc1cc(C(=O)OCc2cc(=O)n3oc(C)cc3n2)ccc1OC	8	x	x	x	x	x
CC(C)CC(=O)N1CCC(NC(=O)c2ccc3ccccc3n2)CC1	0	x	x	x	x	x
CCCC(=O)N1CCC1(C)C(=O)Nc1ccc(-n2cccc2)cc1 (stereo not given)	-3	3%	20µM*	i	x	i
C[C@]1(C(=O)NCCCNc2ncc(C(F)(F)F)cc2Cl)C=C[C@@H](Cc2ccccc2)N1C(=O)c1ccccc1	2	u	u	25µM*	-1%	i
CCCCCCSc1ccc(-c2nc3cnccn3c2NC2CCCCC2)cc1	3	1%	-1%	i	x	i
CCOP(=O)(OCC)c1nc(Cc2ccc(Cl)cc2)oc1NCc1ccc2c(c1)OCO2	2	x	x	x	x	x
Clc1ccccc1-c1ccc(/C=N/n2cnnc2)o1	-11	6%	11µM*	i	-2%	i
CC(=O)c1c(C)[nH]c(C(=O)COc2ccc(F)c(Cl)c2)c1C	2	x	x	x	x	x
Cc1ccc(C(=O)Nc2ccc3oc(-c4ccncc4)nc3c2)cc1	8	x	x	x	x	x
CCOC(=O)c1sc2nc3c(cc2c1N)COC(C)(C)C3	0	-4%	11%	i	4%	i
COC(=O)C(C#N)c1nc2ccccc2nc1Cl (stereo not given)	6	x	x	x	x	x
CC1=NNC(=O)/C1=C\c1cn(-c2ccccc2)nc1-c1ccc(F)cc1	-1	-70%	11µM*	u	-16%	i
O=C(CSCc1ccccc1)N=Nc1c(O)[nH]c2ccccc12	-1	0%	-1%	x	2%	i
Cn1c(=O)c2c(nc(Oc3cccc(Br)c3)n2C)n(C)c1=O	-2	5%	13µM*	i	4%	u
CCCNc1c(NC(=O)Nc2ccc(OC)cc2OC)c(=O)oc2ccccc12	-3	x	x	x	x	x
COc1ccc(N2CCN(C(=O)CCn3c(=O)c4cccn4c4cccnc43)CC2)cc1	-3	x	-8%	i	-7%	i
N#Cc1c(-c2csc(-c3no[n+]([O-])c3C#N)c2)no[n+]1[O-]	19	x	x	x	x	x
CC(=O)c1cnc2nc(SCc3ccc(Cl)cc3)nn2c1C	1	12%	14µM*	i	3%	i
Cc1[nH]c2ccccc2c1C(=O)/C(C#N)=C\c1c(Cl)cccc1Cl	7	x	x	x	x	x
O=C(CSC1CC(=O)N(CCc2ccccc2)C1=O)Nc1cccc(Cl)c1 (stereo not given)	-1	13%	18µM*	i	2%	i
COc1cccc(CNS(=O)(=O)/C=C/c2ccc3c(c2)OCO3)c1	-3	2%	16µM*	i	3%	i
SMILES	LDHA block	aSyn yeast inh	TDP-43 yeast inh	FUS suppressor	IDH1 R132H inh	Abeta rescue
Cc1cc(SCC(=O)c2ccc(O)c(O)c2)nc2ccccc12	6	u	22µM*	i	-1%	i
COC(=O)[C@]12C[C@H](CC(=O)N3CCN(C(=O)C4CC4)CC3)C(=O)N(Cc3cccc4ccccc34)C1=C[C@H](C1CCCC1)O[C@@H]2C	x	x	x	20µM*	x	x
COc1ccc(NC(=O)COc2ccccc2)cc1Cl	-8	-8%	11µM*	i	3%	i
Cc1nc(SCc2cccc(Oc3ccccc3)c2)n[nH]1	-11	-32%	28µM*	i	-6%	i
CC(C)Oc1ccc2c(-c3ccccc3)cc(=O)oc2c1	2	x	x	x	x	x
Cc1ccc(S(=O)(=O)N2CCN(C(=O)Cc3ccccc3)CC2)cc1C	0	-1%	22%	i	-2%	i

Screening results (PubChem)
